Bioassay records (PubChem BioAssay)
Hits are enriched below; roughly 1.1% of the tested compounds scored in any of these assays.
Eya2 inh = inhibitors of human Eya2 phosphatase activity; O00167; 330,000 tested, 0.006% active; AID 488837; recombinant Eya2, OMFP fluorescence dephosphorylation (OMFP is methylfluorescein phosphate); Potency, µM (highest dose often 76.9 µM), without a hit: at the top dose activity, negative = inhibition, usual class: inhibitors
Target sequence (O00167 whole entry, looked up): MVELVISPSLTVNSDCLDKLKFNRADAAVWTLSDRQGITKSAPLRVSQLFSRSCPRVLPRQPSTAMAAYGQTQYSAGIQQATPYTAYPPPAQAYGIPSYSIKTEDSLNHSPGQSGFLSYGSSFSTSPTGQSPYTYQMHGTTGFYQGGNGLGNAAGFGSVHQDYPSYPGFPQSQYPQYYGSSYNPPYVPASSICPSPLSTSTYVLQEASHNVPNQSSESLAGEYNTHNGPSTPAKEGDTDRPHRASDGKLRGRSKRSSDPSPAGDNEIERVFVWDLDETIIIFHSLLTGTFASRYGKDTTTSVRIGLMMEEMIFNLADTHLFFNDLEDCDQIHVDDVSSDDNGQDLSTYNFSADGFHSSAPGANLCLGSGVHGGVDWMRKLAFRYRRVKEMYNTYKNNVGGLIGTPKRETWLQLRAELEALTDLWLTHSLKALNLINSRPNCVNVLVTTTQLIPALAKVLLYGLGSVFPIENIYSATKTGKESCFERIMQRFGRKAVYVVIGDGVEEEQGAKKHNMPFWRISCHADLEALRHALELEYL
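Eya2 (0.2 uM) preincubated 10 min at ambient with compound, then OMFP substrate added at 50 uM; 10 min reaction in 50 mM HEPES pH 7.5, 50 mM NaCl, 5 uM MgCl2, 0.05% BSA, 1 mM DTT. Fluorescence read at Ex 485/Em 525 nm.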
RGS4 inhibitor = blocks human RGS4-accelerated GTP hydrolysis; 390,000 tested, 0.039% active; AID 504845; Transcreener GDP fluorescence polarization, RGS4-accelerated GTP hydrolysis; Potency, µM (titrated, usually from 114 µM), inactives show at the highest dose activity change, negative = inhibition, usual class: inhibitors; P49798; further: nearly all actives have a fitted effect of over 75% in size
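MLSMR compounds (23 nl, pin-transferred) preincubated 10 min at room temperature with a 500nM (2x) first reagent, then RGS4 at 900nM (2x) plus Transcreener GDP mix added; fluorescence polarization (620/688 nm) read before and after 90 min at 30 °C.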
TrxR1 inh = inhibitors of rat thioredoxin reductase 1; recombinant rTrxR1, NADPH fluorescence consumption, selenite substrate; Potency, µM (highest dose often 114 µM), without a hit: at the top dose activity change, negative = inhibition, actives largely listed as inhibitors; 390,000 tested, 1% active; further: nearly all actives have a fitted effect of over 65% in size
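Rat TrxR1 (90 nM in the dispensed reagent) was pre-reduced with 400 uM NADPH for 5 min at room temperature, then incubated with compound for 15 min. After 400 uM selenite was added, NADPH fluorescence (Ex 340/Em 450 nm) was followed for 8 min.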
TrxR1 substrate = substrates of rat thioredoxin reductase 1; 390,000 tested, 0.01% active; purified TrxR1 substrate turnover, NADPH consumption readout; Potency, µM (series often up to 114 µM), inactives show top-dose activity change, negative = substrate turnover; O89049; further: nearly all actives have a fitted effect of over 50% in size
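Rat TrxR1, dispensed at 90 nM, was prereduced with 400 uM NADPH (final) for 5 min at ~22 deg C, then incubated with compound 15 min before 400 uM selenite. A first-read NADPH fluorescence drop versus no-compound background flagged substrates.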
mIDH1 inhibitor = inhibitors of human mutant IDH1 R132H. O75874. IDH1-R132H enzyme, NADPH consumption, diaphorase/resazurin fluorescence. Potency, µM (top dose mostly 76.6 µM), for inactives: at the top dose activity change, negative = inhibition, most hits filed as inhibitors. 390,000 tested, 0.093% active; further: nearly all actives have a fitted effect of over 65% in size
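IDH1-R132H (0.5 ug/mL dispensed) in pH 7.5 Tris buffer was preincubated 30 min with compound, then given a substrate mix of 0.016 mM NADPH and 2 mM alpha-KG for 80 min at room temperature; remaining NADPH was read by diaphorase/resazurin fluorescence.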
* hit, by the source's call; ? = inconclusive; . = not tested or not shown; ! = not active in a repeat; [ ] = dose if it differs, or a comment. The call rests on the fitted dose curve; in most records, active means well fitted curve in the direction sought with a large enough effect; inconclusive means small, poorly fitted or top-dose-only effect, or another doubt; inactive means no such curve, though single readings can be large; an effect the other way counts as inactive or inconclusive. On the % scale 0 is the no-effect control and ±100 the full control effect; potency means the concentration at half of the fitted maximal effect.

SMILES | Eya2 inh | RGS4 inhibitor | TrxR1 inh | TrxR1 substrate | mIDH1 inhibitor
COc1cc(/C=C2\C(=O)NC(=O)N(CCc3ccc(F)cc3)C2=O)ccc1O | 3% | ? | 14µM* | -9% | -2%
Cc1ccc(N2C(=O)NC(=O)/C(=C/c3cnn(-c4ccc(C)cc4)c3)C2=O)cc1 | 7% | -36% | ? | -2% | 1%
Cc1cc(C=C2C(=O)N(C)C(=S)N(C)C2=O)c(C)n1-c1cccnc1 | 6% | ? | 20µM* | -5% | 5%
CCN1C(=O)C(=Cc2ccc(C)s2)C(=O)N(CC)C1=S | 4% | ? | 14µM* | -4% | -4%
CCOc1ccc(N2C(=O)NC(=O)/C(=C/c3cnc(SC)nc3)C2=O)cc1 | 11% | ? | 4µM* | -3%[57.1 µM] | 5%
Nc1ccc2ccc3cccc[n+]3c2c1 | ? | 3%[56.9 µM] | 71µM* | -17% | 10%
CSc1ncc(/C=C2/C(=O)NC(=O)N(c3ccc(C)cc3)C2=O)cn1 | ? | ? | 7.9µM* | 1% | 15%
CC12CN3CC(C)(CN(C1)C3c1ccco1)C2=O (stereo not given) | 10% | -48% | 4% | 3% | 2%
Cc1oc(-c2ccccc2F)nc1CS(=O)CC(=O)N1CCC2(CC1)OCCO2 (stereo not given) | 0% | 34% | ? | 8% | -3%
OCCCc1ccc(O)c(O)c1 | 5% | -8% | 79µM* | 5% | -4%
O=C(Cc1ccc(N(CCCl)CCCl)cc1)NC(Cc1ccc(Cl)cc1)C(=O)O (stereo not given) | -14% | -18% | 40µM* | 4% | 1%
CCN(CC)c1ccc(/C=C2\C(=O)NC(=O)N(Cc3ccco3)C2=O)cc1 | -4% | ? | 28µM* | -8% | -2%
CN(C)c1ccc(C=C(C#N)C#N)cc1 | 3% | 2% | 7%[57.1 µM] | -8% | 4%
COC(=O)[C@@H]1[C@@H](C(=O)OC)C2(c3ccccc3-c3ccccc32)N(c2ccc(Cl)cc2)N1C#N | 4% | -41% | 11µM* | -3% | -18%
O=C(C1CCC(=O)N1C1CCCCC1)N1CCC2(CC1)OCCO2 (stereo not given) | -24% | 4% | 7%[57.1 µM] | 1%[57.1 µM] | 0%
COC(=O)C1=C(c2ccc3ccccc3c2)C[C@@H]2CC[C@H]1N2C | 8% | 18% | 30%[57.1 µM] | 11%[57.1 µM] | 2%
CC12NC(Cc3ccccc31)c1ccccc12 (stereo not given) | 6% | 38%[56.9 µM] | ? | 4%[57.1 µM] | .
COC(=O)C1=C(c2c(C)noc2C)C[C@@H]2CC[C@H]1N2C(=O)N1CCc2cc(OC)c(OC)cc2C1 | -3% | ? | -5%[57.1 µM] | -1%[57.1 µM] | 4%
O=C(Cc1c[nH]c2ccccc12)NNCc1ccc(N(CCCl)CCCl)cc1 | . | -20% | -52%[57.1 µM] | -2%[2.29 µM] | 2%
NCC(O)c1cc(O)c(O)cc1F (stereo not given) | 4% | 19µM*! | ? | 2%[57.1 µM] | -4%
COc1ccc(CN2C(=O)NC(=O)/C(=C/c3ccoc3)C2=O)cc1 | ? | ? | -21% | -4% | -4%
Cc1cc(C=C2C(=O)NC(=O)NC2=O)c(C)n1-c1ccc2c(c1)OCO2 | 14% | -34% | -35% | -11% | 4%
CCc1ccccc1N1C(=O)/C(=C/c2ccc(N3CCN(C)CC3)o2)C(=O)NC1=S | 11% | -25% | ? | -14% | 1%
COc1ccc(NC(=O)CN(C)C(=O)CSC(c2ccccc2)c2ccccc2)cc1 | -13% | 21% | 15% | -9% | -5%
CCC(C)N1C(=O)/C(=C/c2ccc3c(c2)CCN3CCCCl)C(=O)NC1=S (stereo not given) | 3% | ? | 13µM* | 0% | -1%
SMILES | Eya2 inh | RGS4 inhibitor | TrxR1 inh | TrxR1 substrate | mIDH1 inhibitor
O=C(O)c1cccc2c1NC(c1cccc([N+](=O)[O-])c1)C1CC(Sc3ccccc3[N+](=O)[O-])C(Cl)C21 (stereo not given) | 0% | -49% | -10%[57.1 µM] | -6%[57.1 µM] | 29µM*
CN1C(=O)N(C)C(=O)C2(Sc3ccccc3C2=O)C1=O | -5%[15.4 µM] | -37% | 28µM* | 3% | 6%
N#CC(C#N)=Cc1ccc(O)c(O)c1 | 18% | 19µM*! | 17µM* | 4%[57.1 µM] | -5%
CN1C(=O)NC(=O)/C(=C/c2ccc([N+](=O)[O-])s2)C1=O | 8% | ? | ? | -5% | 2%
CSc1ncc(/C=C2/C(=O)NC(=O)N(c3ccc(Cl)cc3)C2=O)cn1 | -5% | ? | 6.3µM* | 0%[57.1 µM] | 0%
Cc1ccc(NC(=O)CCNC(=O)N2C[C@H]3C[C@@H](C2)c2cccc(=O)n2C3)c(C)c1 | -2% | 9% | 8% | 2% | -11%
O=c1c2ccccc2nc(/C=C/c2cccc3ccccc23)n1-c1ccc(Cl)cc1 | . | -4% | 3%[57.1 µM] | -3%[57.1 µM] | 11%
CN(C)C(=O)Oc1ccc(C(=O)c2ccccc2)cc1 | -15% | 4% | 6% | 6% | 5%
C=CCN1C[C@H](C)N([C@H](c2ccc(C(=O)N(CC)CC)cc2)c2cccc(O)c2)C[C@H]1C | . | -151%[56.9 µM] | . | . | .
COC(=O)C1=C(C(=O)OC)C2OC1c1cc3ccccc3cc12 | . | ? | 2.5µM* | 1% | 6%
CCN1C(=O)C(=C2C=C(C)OC(C)=C2)C(=O)N(CC)C1=S | 1% | -5% | 16% | 6% | 1%
CN1CCC(O)(c2ccc(Cl)cc2)C(C(=O)c2ccc(Cl)cc2)C1 (stereo not given) | 10% | -33% | 0.11µM* | 4% | -12%
CCOc1ccc(/C=C2/C(=O)NC(=O)N(CCc3ccc(F)cc3)C2=O)cc1 | 3% | ? | 28µM* | 1% | -5%
CCN1C(=O)C(=Cc2cc(C)n(C3CC3)c2C)C(=O)N(CC)C1=S | 10% | -32% | ? | -6% | 4%
CSc1ccccc1C(=O)C1CCCN(Cc2ccccn2)C1 (stereo not given) | -7% | 24% | 14% | 3% | -10%
COCCN1Cc2cc(=O)n3c([nH]c4ccccc43)c2C1=N | -9% | -18% | 41%[57.1 µM] | 357%[57.1 µM] | 4%
Cc1ccc(N2C(=O)NC(=O)/C(=C\c3cnc(-c4ccccc4)nc3)C2=O)cc1 | -5% | ? | 3.5µM* | 2% | -4%
CN1C(=O)/C(=C\c2ccc(Br)s2)C(=O)NC1=S | 15% | -112%[56.9 µM] | 3.2µM* | -5% | 0%
CCN1C(=O)NC(=O)/C(=C\c2cn(CC(=O)O)c3ccccc23)C1=O | 6% | . | . | . | .
COC[C@H]1OC(=O)c2coc3c2[C@@]1(C)C1=C(C3=O)C2CCC(=O)[C@@]2(C)C[C@H]1OC(C)=O (stereo not given in full) | -2% | ? | 15µM*! | 15%[57.1 µM] | .
